SDO1 yeast rescue: growth rescue of sdo1-depleted yeast, primary screen, S. cerevisiae, bone marrow failure model; 0.21% of 140,000 active; S. cerevisiae sdo1-depleted JHY4D growth rescue, OD600 30 h; active compounds read high; pdr5 snq2 efflux-pump mutant strain; z-score at 10 µM;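 active = z-score above 3 at both the 24 hr and the 30 hr optical density reads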
Phagocyt inh: inhibitors of macrophage phagocytosis, primary screen, imaging, J774A.1 cells, IgG beads. J774A.1 macrophage IgG-bead phagocytosis. inhibition, % at 5 µM. 0.07% of 110,000 active;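 active = inhibition above the mean of the plate negative controls plus 5 SD, cut at about 13% in these data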;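 note: phagocytic index as fraction of beads internalized from green versus red external bead signal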
Measles CPE: compounds protecting cells from measles virus cytopathic effect, primary screen, measles RdRp inhibitor project, single point, MLSMR library, absorbance; Measles virus-infected cells, CPE protection; protection (pct of control), % at 4 µM; 1.5% of 140,000 active; in the data active = protection mostly above about 24%, no sharp cut-off; inactive = mostly below about 26%
Hits are given with their value; - = inactive; . = no result shown; [ ] = another dose, or the depositor's remark. Sampled rows, rich in hits. Any-hit rate of the full collection: about 1.8%.

SMILES	SDO1 yeast rescue	Phagocyt inh	Measles CPE
Cc1ccc(S(=O)(=O)N2CCC(=O)N(CCO)CC2)cc1	-	.	-
CCn1ncc(/C=C/C(=O)C2CC2)c1C	-	-	-
Cc1cc(=O)[nH]c2ccccc12	-	.	-
Cc1cc(C)n(-c2ccc(C(=O)Nc3ccc(N4CCOCC4)cc3)cc2)n1	-	-	-
CCn1c(SCC(=O)N2CCCC2)nc2c(c1=O)SC(C)C2 (configuration not stated)	-	-	-
Cc1cccc(NC(=S)NC(NC(=O)c2ccco2)C(Cl)(Cl)Cl)c1 (configuration not stated)	-	-	-
CCOc1ccc2nc(NC(=O)CSc3nc4c(c(=O)n(C)c(=O)n4C)n3C(C)C)sc2c1	-	-	-
CCN(CC)S(=O)(=O)c1cc(Br)c(C)cc1OC	-	-	-
CC1(C)Oc2ccc3ccc(=O)oc3c2/C(=C/NC2CCCCC2)C1=O	-	.	-
C/C(=N\OCC(=O)Nc1ccc2c(c1)OCCO2)c1ccc2c(c1)OCCO2	-	-	-
Cc1ccc(S(=O)(=O)N(CCCO)CC(O)CON=C2c3ccccc3-c3ccccc32)cc1 (configuration not stated)	-	-	-
CC(NC(=O)c1ccc([N+](=O)[O-])cc1[N+](=O)[O-])c1ccc(-c2ccccc2)cc1 (configuration not stated)	-	-	40.0
Cc1ccc(-n2ncc3c(=O)n(Cc4ccccn4)cnc32)cc1C	-	.	-
CCOC(=O)N1CCN(C(=O)CSCC(=O)Nc2nc(-c3ccc(OC)cc3)cs2)CC1	-	-	-
Cc1c(N=C(N)/N=C(\N)Nc2ccc(Br)cc2)c(=O)n(-c2ccccc2)n1C	-	.	-
COc1ccc(-c2nc(C#N)c(NCCCn3ccnc3)o2)cc1OC	-	.	-
CNC(=O)c1ccccc1F	-	-	-
S=c1[nH]nc(-c2cccnc2)n1Cc1ccccc1	-	-	50
C/C(CC(=O)Nc1cccnc1)=N\NC(=O)C(=O)Nc1cccc(C)c1	-	-	-
O=C(CCCC(=O)N(CC(=O)NC1CCCC1)C1CCCC1)Nc1ccccn1	-	-	70
CCOC(=O)C(NC(=O)CC)(Nc1ccccc1OC)C(F)(F)F (configuration not stated)	-	-	-
CCNc1nc(NC(C)C)nc(ON=C(C)C)n1	-	.	-
Cc1ccc(NC(=O)CN(C)S(=O)(=O)c2cccc3cccnc23)cc1	-	-	49
Cc1cccc(CSc2nnnn2-c2ccccc2)c1	-	-	69
C/C(=N/OCO/N=C(/C)c1ccc(F)cc1)c1ccc(F)cc1	-	-	28.8
SMILES	SDO1 yeast rescue	Phagocyt inh	Measles CPE
COc1ccc(S(=O)(=O)N(CCCN2CCOCC2)Cc2cccc3ccccc23)cc1	-	-	-
O=C(Nc1cccnc1)c1cc(-c2cccs2)on1	-	.	-
O=S1(=O)C=C(Oc2ccc3ccccc3c2)c2ccccc21	-	.	66.4
Cc1cc[n+](-c2nc([O-])sc2/C=N/Nc2ccc([N+](=O)[O-])cc2)cc1	-	-	49.1
CN1C(c2ccc(F)cc2)=CS/C1=C(\C#N)c1nnc2n1-c1ccccc1SC2	-	-	30.9
COC(=O)c1sc(OC)cc1OCc1ccc(C)cc1	-	.	-
CCOC(=O)C1=C(C)C(c2ccccc2OC)NC(=S)N1 (configuration not stated)	-	.	-
CCCCCc1c(O)c2ccccc2[nH]c1=O	-	-	35.6
O=C(Cc1cscn1)c1ccc(O)cc1O	-	-	36.2
CC(=O)N1CCCc2cc(S(=O)(=O)N3CCc4ccccc4C3)ccc21	-	-	-
O=C(NNc1nc(-c2ccccc2)c2cc(Br)ccc2n1)c1ccc(S(=O)(=O)N2CCOCC2)cc1	-	-	-
COc1ccc(NC(=O)c2ccc(-n3nc(C)cc3C)cc2)cc1OC	-	-	49.0
Cc1ccsc1C(=O)Nc1ccccc1N1CCOCC1	-	-	-
COC(=O)c1cc2ccc(OC)c(OC)c2c(=O)s1	-	-	24
Cc1ccc(OCc2nnc(SCC(=O)O)n2N)cc1	-	.	40
CC(=O)c1cc2c(cc1NC(=O)C1CC1)OCO2	-	.	-
CCn1cc([N+](=O)[O-])c(C(=O)N2N=C(c3ccccc3)CC2c2ccc([N+](=O)[O-])cc2)n1 (configuration not stated)	-	-	27
O=S1(=O)C=C(Oc2ccc(F)cc2)c2ccccc21	-	-	-
Cc1cc(C)cc(N(C(C)C(=O)NCCC2=CCCCC2)S(C)(=O)=O)c1 (configuration not stated)	-	-	-
CC(C)NC(=S)N/N=C/c1cc(Br)ccc1O	-	-	-
O/N=C/c1ccc(OCc2ccccc2)c(Br)c1	-	-	42
Cc1n[nH]c(C)c1S(=O)(=O)N(CC(=O)NC1CCCC1)c1ccc(C(C)C)cc1	-	-	-
O=C(O)/C(=C\c1ccc(Br)cc1)c1ccc(S(=O)(=O)N2CCCCC2)s1	-	-	-
Cc1ccc(C)c(SCc2noc(C(=O)NCC3CCCO3)c2C(=O)O)c1 (configuration not stated)	-	.	-
CCCn1nnc(NC(=O)c2cccc(OCc3ccccc3)c2)n1	-	-	-
SMILES	SDO1 yeast rescue	Phagocyt inh	Measles CPE
CCCN1CCN(C(=O)c2cccc3c2C(=O)N(CCOC)C3)CC1	-	-	44
Cc1cc(Cl)cc(Br)c1OCCCCn1cncn1	-	-	-
CCOC(=O)N1CCN(C(=O)C2CCN(Cc3nc(-c4ccccc4C)oc3C)CC2)CC1	-	-	52.7
CCOC(=O)CN(c1ccccn1)S(=O)(=O)c1ccccc1	-	.	35
Cc1cc2oc(C(=O)Nc3ccc(S(=O)(=O)N4CCCC(C)C4)cc3)cc(=O)c2cc1Cl (configuration not stated)	-	-	-
Cc1onc(-c2c(F)cccc2Cl)c1C(=O)NCC1COc2ccccc2O1 (configuration not stated)	-	16.2[artifact]	-
Fc1cccc(Cl)c1CNCc1ccccc1Cl	-	-	-
CCCN1Cc2cccc(C(=O)N3CCN(c4ccc(F)cc4)CC3)c2C1=O	-	-	-
CCOc1ccccc1OCCCC(=O)Nc1sccc1C(N)=O	-	-	-
CC1(C(=O)NCCN2CCOCC2)C=CC2(CCCCC2)N1C(=O)c1ccccc1 (configuration not stated)	-	.	-
COC(=O)CNC(=O)c1nn(-c2cccc(OC)c2)c(=O)c2ccccc12	-	-	44.4
Cc1cc(C)n(-c2ccc(C(=O)Nc3ccc4c(c3)OCO4)cc2)n1	-	-	-
COc1ccc(S(=O)(=O)N(CC(=O)O)c2ccccn2)cc1	-	.	-
Cc1cc(C)c(S(=O)(=O)N(C2=NCCS2)S(=O)(=O)c2c(C)cc(C)cc2C)c(C)c1	-	.	-
CC(C)(C)C1CCc2c(sc(NC(=O)CSc3nnc(-c4ccccc4)o3)c2C#N)C1 (configuration not stated)	-	-	-
N#C/C(=C1/CCCCCN1)c1nc2ccccc2[nH]1	-	-	-

High-throughput results as filed in PubChem BioAssay.
